The record followed here is PubChem BioAssay (NCI).

Each structure is given as a SMILES string. About 83,000 compounds went through this panel and 20% of them were active in at least one assay; those are over-represented in the sample as a whole.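 Single-concentration screen, 48 h exposure, 96-well plates. Endpoint: percent growth. Below 10 = active.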 A number with no mark means an inactive call. The source made the active and inactive calls.

Holding throughout (assay): NCI-60 one-dose screen, 48 h (100 = growth as untreated, 0 = no growth, -100 = all killed)
Common to all, as to settings: 10 µM unless noted

The subject of assay [1] is SK-MEL-2 melanoma.
Assay [2] relates to EKVX NSCLC.
Assay [3] concerns SN12C renal.
For assay [4], the system named is UO-31 renal.
For assay [5], the system named is TK-10 renal.
Assay [6] has as its system ACHN renal.
The subject of assay [7] is CAKI-1 renal.
The test system of assay [8] is A498 renal.
Assay [9] deals with CCRF-CEM leukemia.
Assay [10] deals with MOLT-4 leukemia.

With `CCOC(=O)c1cnn(CC(C)O)c1NC(=O)NCc1cccc(F)c1` (stereo not given), the growth is 85.6% in assay [1]; 99.9% in assay [2]; 103% in [3]; 91.7% in [4]; 86.9% in assay [5]; 106% in assay [6]. In addition, the growth in assay [7] is 97.3%; in assay [8] it was 96.4%; in assay [9], -2.06% (active); in assay [10], 81.4%.
`Cc1c2ncccc2nc2[nH]c3ccc(OCCN(C)C)cc3c12`: the growth was 33.7% in [1]; 49.2% in assay [2]; 13.9% in assay [3]; 19.1% in assay [4]; 31% in assay [5]; 10.6% in assay [6]. For the same compound, the growth in assay [7] is 63.3%; in assay [8], 79.9%; in assay [9], 6.43% (active); in assay [10], 9.61% (active).
On to `COC12C=C/C(=C(/C(=O)OCCSc3ccnn3C)C(=O)CCCCCCCCC3(OC)C=C/C(=C(/C(=O)OCCSc4ccnn4C)C(=O)CCCCCCCC1)O3)O2`, for which the growth in assay [1] was 12.3%; in [2], 9.41% (active); in assay [3], -4.94% (active); in assay [4], 14.8%; in assay [5] it was 39.9%; in [6] it was 4.65% (active). Also, the growth in assay [7] is 26.6%; in [8], -53.5% (active); in [9], 11.1%; in assay [10], -0.956% (active).
Consider `Cc1ccc2c(/C=C/C(=O)c3cc(CN4CCOCC4)c(O)c4nc(C)ccc34)cc(CN3CCOCC3)c(O)c2n1`, for which the growth in assay [1] was -2.61% (active); in [2] it was 31.5%; in assay [3], 7.92% (active); in [4], -16.8% (active); in assay [5], 17.8%; in assay [6] it was -26.3% (active). In addition, the growth in assay [7] is 12.9%; in assay [8], -16.5% (active); in assay [9], 3.28% (active); in assay [10], -2.3% (active).
In the case of `Cc1c(O)cc(-c2cnc(N/N=C/c3ccccc3)s2)c(O)c1C`, the growth is 104% in assay [1]; 87.2% in [2]; 95.6% in [3]; 79.9% in [4]; 129% in assay [5]; 99.4% in assay [6]. In addition, the growth in assay [7] was 91.7%; in assay [8], -20.4% (active); in assay [9], 8.48% (active); in assay [10], 9.73% (active).
Take `COc1cc2ncnc(Nc3ccc(F)c(Cl)c3)c2cc1OCC(=O)N1CCOCC1`: the growth in assay [1] was 87.1%; in [2] it was 63.3%; in assay [3] it was 80.3%; in assay [4] it was 52.4%; in assay [5], 20.8%; in assay [6] it was 31.9%. For the same compound, the growth in assay [7] is 48.4%; in assay [8], 66.2%; in assay [9], 91.6%; in assay [10], 91.5%.
For `O=C1/C(=C/c2ccccn2)SC(=S)N1N1CCOCC1`, the growth was 89.8% in [1]; 90.6% in assay [2]; 93.6% in [3]; 71.9% in assay [4]; 98.5% in assay [5]; 99.5% in assay [6]. In addition, the growth is 92.6% in [7], 102% in [8], 84.2% in assay [9] and 101% in assay [10].
Take `Cc1cc(O)c(=O)cc2c1C[C@H]1CC(C)(C)/C=C/C[C@]3(C)Oc4cc(=O)c(O)cc(C)c4C[C@H]3C[C@H](O)[C@@]1(C)O2`: the growth was -0.26% (active) in assay [1]; 1.96% (active) in assay [2]; 0.888% (active) in assay [3]; -3.55% (active) in assay [4]; 12.8% in assay [5]; 6.64% (active) in assay [6]. Besides, the growth was 0.0892% (active) in assay [7], 12.3% in assay [8], 9.98% (active) in [9] and 7.8% (active) in [10].
On to `CCN1C(=O)N(c2ccccc2)C2NC(=S)N(/N=C/C=C/c3ccccc3OC)C21` (stereo not given), for which the growth in [1] was 50.8%; in [2], 54%; in assay [3] it was 17.9%; in assay [4], 34.7%; in assay [5] it was 75.7%; in [6], 29.2%. For the same compound, the growth was 19.5% in [7], 3.46% (active) in [8], 11.4% in assay [9] and 13.3% in assay [10].
Turning to `CC(C)n1c2ccc(Br)cc2c2c3c(c4c5ccccc5ccc4c21)C(=O)NC3=O`, the growth was 111% in assay [1]; 86.1% in [2]; 85.9% in [3]; 59.2% in assay [4]; 91.8% in assay [5]; 68.4% in assay [6]. In addition, the growth is 82.5% in [7], 71.8% in assay [8], 90.1% in assay [9] and 75.1% in assay [10].
For the compound `COc1ccc(/C=C(/C(=O)N2CCNCC2)c2cc(OC)c(OC)c(OC)c2)cc1O`, the growth in assay [1] is 10.8%; in assay [2] it was 84.1%; in [3], 54.6%; in assay [4] it was 89.7%; in assay [5], 92.4%; in [6] it was 103%. The growth in assay [7] was 93.1%; in [8], 59%; in assay [9], 15.4%; in [10], 25.5%.
On to `[N-]=[N+]=NCC1OC(n2cnc3c(NC(=O)Nc4ccccc4)ncnc32)C2OC(=O)CC12` (stereo not given), for which the growth in assay [1] is 90.7%; in [2], 104%; in assay [3] it was 118%; in assay [4], 78.8%; in [5], 101%; in assay [6], 101%. Besides, the growth in assay [7] was 101%; in [8], 100%; in [9], 91.7%; in assay [10] it was 84.6%.
Consider `CS(=O)(=O)Nc1cc(-c2ccc3ncnc(Nc4ccc(OCc5ccccn5)c(Cl)c4)c3c2)cnc1Cl`, for which the growth in assay [1] was -65% (active); in assay [2] it was 3.3% (active); in assay [3] it was 20%; in assay [4], 0.194% (active); in assay [5], -19.8% (active); in assay [6], 23.7%. Also, the growth was 29.2% in [7], -61% (active) in [8], -2.25% (active) in [9] and -29.5% (active) in [10].
Take `Cc1ccc(S(=O)(=O)N2CCCN(c3nc(-c4ccccc4)nc4nc(-c5ccccc5)oc34)CC2)cc1`: the growth in assay [1] was 103%; in [2], 112%; in [3], 97.6%; in assay [4], 76.8%; in [5], 103%; in [6] it was 103%. The growth was 93.2% in assay [7], 106% in assay [8], 106% in [9] and 95% in [10].
Take `O=S(=O)(NCCNc1nccc(-c2c(-c3ccc(F)c(O)c3)nc3sccn23)n1)c1ccc(Cl)cc1`: the growth was -31.6% (active) in assay [1]; 36.6% in assay [2]; 26.3% in [3]; 11.6% in [4]; 44.8% in assay [5]; 19.8% in assay [6]. In addition, the growth in assay [7] is 19.5%; in assay [8], 30.8%; in assay [9], 14.2%; in assay [10] it was 1.03% (active).
Regarding `O=C(C[C@]1(O)C(=O)Nc2ccc(Br)cc21)c1ccco1`, the growth in assay [1] is 94.5%; in assay [2], 107%; in assay [3] it was 90%; in assay [4], 75.4%; in assay [5], 125%; in assay [6], 109%. Also, the growth was 93.4% in assay [7], 103% in [8], 104% in assay [9] and 102% in assay [10].
As to `C=C1C(=O)O[C@H]2[C@H]1CC/C(COC(=O)NCc1ccc(Cn3c(=O)sn(-c4ccc(I)cc4)c3=O)cc1)=C\CC[C@@]1(C)O[C@@H]21`, the growth in [1] was 89.7%; in [2], 98.4%; in [3], 79.1%; in [4], 54.4%; in [5], 79.9%; in [6] it was 69.7%. In addition, the growth is 71.5% in assay [7], 87.7% in [8], -14.3% (active) in [9] and 5.6% (active) in assay [10].
Regarding `COc1ccc(-c2cc(-c3cccnc3)nc3sc4c(N)c(C(C)=O)c(-c5ccccc5)nc4c23)cc1OC`, the growth in [1] is 89.1%; in assay [2], 87.4%; in assay [3], 80.3%; in [4] it was 51.8%; in assay [5] it was 77.6%; in [6] it was 81.1%. For the same compound, the growth in [7] was 61.8%; in assay [8], 71.7%; in [9] it was 70.5%; in assay [10] it was 72.5%.
Regarding `c1ccc(Nc2nc3c(s2)CCc2c[nH]cc2-3)nc1`, the growth was 99.2% in assay [1]; 75.3% in assay [2]; 106% in [3]; 59.4% in assay [4]; 159% in assay [5]; 92.3% in assay [6]. Further, the growth in [7] is 97.3%; in assay [8] it was 81%; in [9], 9.72% (active); in assay [10], 64.7%.
Turning to `N#Cc1c(-c2ccc(Cl)cc2)nc(NN=Cc2ccc[nH]2)nc1N1CCOCC1`, the growth in [1] was 98.8%; in assay [2], 66%; in [3], 40.1%; in assay [4] it was 14.8%; in assay [5], 63.3%; in assay [6], 82.5%. The growth in assay [7] was 63.2%; in assay [8], 31.7%; in assay [9], 20.8%; in [10], 17.4%.
Turning to `CC(C)NS(=O)(=O)/N=C1\NC(=O)NC1=C(Cl)Cl`, the growth in [1] is 95.6%; in assay [2] it was 103%; in [3], 94.8%; in [4], 102%; in assay [5], 116%; in [6], 113%. Further, the growth is 91.6% in assay [7], 116% in assay [8], 81.4% in [9] and 87% in assay [10].
`Cn1cc(-c2nonc2-c2c[nH]c3ccccc23)c2cc(Br)ccc21`: the growth is 41% in [1]; 33.6% in assay [2]; 55% in [3]; 36.8% in assay [4]; 53.3% in [5]; 40.3% in [6]. For the same compound, the growth in assay [7] is 26.3%; in assay [8], 40.3%; in [9], 31%; in [10] it was 17.8%.
As to `C=C(C)[C@@H]1CC[C@]2(C(=O)Nc3ccccn3)CC[C@]3(C)[C@H](CC[C@@H]4[C@@]5(C)CCCNC(C)(C)[C@@H]5CC[C@]43C)[C@@H]12`, the growth in assay [1] is 41.2%; in assay [2], 25.3%; in assay [3] it was 20.8%; in [4], 55.9%; in assay [5], 28.4%; in assay [6], 33.4%. The growth was 34.8% in assay [7], 18.9% in assay [8], 9.61% (active) in [9] and -0.121% (active) in [10].
As to `Cc1c(C(C)(C)O)cn2ncnc(Oc3ccc(NC(=O)Nc4ccc(Cl)c(C(F)(F)F)c4)c(F)c3)c12`, the growth in [1] is 94.7%; in [2], 56.3%; in assay [3], 57.6%; in [4], 69.9%; in assay [5] it was 85.1%; in assay [6], 39.5%. Also, the growth in [7] was 47.9%; in [8], 29.5%; in [9], 29.2%; in [10], 32.2%.
